Test: probe aShh binding to arrayed compounds – biochemical, biotinylated probe, 635/667 nm fluorescence, primary screen (AID 1114);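 note: probe is biotin-labelled aShh protein from a stem cell growth factor screen; measures binding of labelled protein to compounds printed on the slide; score merges feature fluorescence at 667 nm with signal-to-noise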
Settings: small-molecule microarray, higher = more signal
`CCC[C@@H]1C=C(C(=O)OCC)[C@H](c2ccccc2)N1S(=O)(=O)c1ccc(C)cc1` gave a composite z-score of -0.195.
`COCCOC(=O)N1C(=O)[C@@]2(c3cc(C#CCC(C(=O)OC)C(=O)OC)ccc31)[C@H](c1ccc(OCCO)cc1)N1[C@H](c3ccccc3)[C@H](c3ccccc3)OC(=O)[C@H]1[C@@H]2C(=O)N1CCCCCCC1` showed a composite z-score of 2.6.
`CCOC(=O)C[C@H]1[C@H](OC(=O)c2ccc(-c3ccccc3)cc2)[C@@H](NC(=O)CC(C)C)c2cc(OCCCO)ccc2N1C(=O)Cc1ccc(OC)cc1` gave a composite z-score of -0.2.
Work on `COCCOC(=O)N1C(=O)[C@@]2(c3cc(C#CCC(C(=O)OC)C(=O)OC)ccc31)[C@H](C(N)=O)[C@H]1C(=O)O[C@H](c3ccccc3)[C@H](c3ccccc3)N1[C@@H]2c1ccc(OCCO)cc1` yielded a composite z-score of 0.184.
For `C=CCC(OC(C)=O)[C@@H]1[C@@H](N(Cc2ccc(-c3cccc(C(F)(F)F)c3)o2)C(=O)c2cccc3ccccc23)c2cc(OCCCO)ccc2N1C(=O)c1ccc2ccccc2c1` (some centres undefined), the composite z-score was -0.0709.
Work on `COC(=O)[C@@]1(Cc2ccccc2)[C@H]2c3cc(C(=O)N4CCCC4)n(Cc4ccc(C(F)(F)F)nc4)c3C[C@H]2CN1C(=O)c1ccccc1` yielded a composite z-score of 1.36.
`C=CC[C@@]1(C(=O)O)N=C(c2ccc(OCCCO)cc2)O[C@@H]1c1ccccc1CN=[N+]=[N-]` showed a composite z-score of -0.0119.
Work on `COc1ccc([Si](C)(C)[C@H]2[C@H](CCn3cc([C@H](O)c4ccccc4)nn3)O[C@@]3(C(=O)N(C)c4c(Br)cc(C)cc43)[C@@H]2C)cc1` yielded a composite z-score of 0.0796.
`CC1(C)OC[C@@]23C=C(Br)[C@@H](C[C@H]12)[C@@]1(CO1)C3=O` gave a composite z-score of -0.0769.
